# From paper PMC4336329 (PLoS ONE, 2015)
# About 14,000 (4.5%) of roughly 310,000 compounds showed an effect of 50% or more. The effect is printed as a negative number. Shown is part of a subset that was picked to be rich in strong results.
# Target: human ether-à-go-go-related gene (hERG) potassium channel (human, UniProt Q12809)
# Experiment: primary screen, population patch clamp on CHO cells stably expressing hERG; higher = less effect of the substance
# 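Also: peak tail current of the secondary pulse compared with the same well before compound.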
# human ether-à-go-go-related gene (hERG) potassium channel, sequence (Q12809 whole entry, looked up): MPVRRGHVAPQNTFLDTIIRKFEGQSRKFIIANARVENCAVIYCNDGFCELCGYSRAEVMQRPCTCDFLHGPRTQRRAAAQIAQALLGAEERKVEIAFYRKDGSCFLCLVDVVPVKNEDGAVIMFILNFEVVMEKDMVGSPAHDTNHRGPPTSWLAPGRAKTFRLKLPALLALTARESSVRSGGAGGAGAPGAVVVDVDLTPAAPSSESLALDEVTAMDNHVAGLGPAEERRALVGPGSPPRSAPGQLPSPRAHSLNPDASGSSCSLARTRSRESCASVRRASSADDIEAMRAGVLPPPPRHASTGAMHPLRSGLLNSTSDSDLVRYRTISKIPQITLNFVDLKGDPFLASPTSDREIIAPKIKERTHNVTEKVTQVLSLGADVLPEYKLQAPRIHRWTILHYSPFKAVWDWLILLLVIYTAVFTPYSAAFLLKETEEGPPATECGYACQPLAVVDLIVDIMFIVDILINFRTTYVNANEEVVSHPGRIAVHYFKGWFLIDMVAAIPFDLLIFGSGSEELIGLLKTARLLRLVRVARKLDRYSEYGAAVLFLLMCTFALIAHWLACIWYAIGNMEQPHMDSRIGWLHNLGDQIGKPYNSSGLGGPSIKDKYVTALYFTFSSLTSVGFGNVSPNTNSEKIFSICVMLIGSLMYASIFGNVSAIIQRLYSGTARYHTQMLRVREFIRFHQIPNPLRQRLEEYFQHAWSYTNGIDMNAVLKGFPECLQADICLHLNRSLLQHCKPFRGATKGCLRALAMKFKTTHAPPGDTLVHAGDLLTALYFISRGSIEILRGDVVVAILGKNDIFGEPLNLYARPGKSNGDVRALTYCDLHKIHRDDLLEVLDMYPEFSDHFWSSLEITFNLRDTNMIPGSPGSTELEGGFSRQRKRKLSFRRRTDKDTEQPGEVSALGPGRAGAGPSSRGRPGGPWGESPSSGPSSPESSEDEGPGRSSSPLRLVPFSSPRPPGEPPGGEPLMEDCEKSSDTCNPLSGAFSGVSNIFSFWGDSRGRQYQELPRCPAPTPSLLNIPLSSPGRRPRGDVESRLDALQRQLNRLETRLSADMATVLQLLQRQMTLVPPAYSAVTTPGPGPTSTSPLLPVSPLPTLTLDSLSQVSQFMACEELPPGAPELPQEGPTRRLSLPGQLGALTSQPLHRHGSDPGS
row,Structure (SMILES),"hERG current change (%, negative = inhibition) at 10uM [%]"
1,COc1cc2c(cc1OC)CN(CC(=O)Nc1ccc(Cl)cc1Cl)CC2,-11.7
2,Cn1c(OCc2cccnc2)nc2c1c(=O)n(Cc1ccccc1)c(=O)n2C,-56.1
3,CC1CCN(C(=O)CNC(=O)Cc2ccccc2)CC1,9.53
4,O=C(CO/N=C/c1ccc(OC(F)F)cc1)NCc1cccs1,-62.6
5,Cc1nccn1CCN(C)Cc1cn(Cc2ccccc2)nc1-c1ccc2c(c1)OCO2,-60
6,CC(=O)Nc1ccc(S(=O)(=O)N(C)CC(=O)Nc2cccc(S(=O)(=O)N3CCCC3)c2)cc1,-8.1
7,CC(C)c1ccc(NC(=O)C2C3C=CC4(O3)C2C(=O)N(CCCN2CCOCC2)C4C(=O)NC2CCCCC2)cc1 (stereo not drawn),19.9
8,Cc1ccnc(NC(=O)c2ccc(Cl)c(NC(=O)C(C)Oc3ccccc3)c2)c1 (stereo not drawn),1.41
9,CC(O/N=C/c1ccc(OC(F)F)cc1)C(=O)Nc1cccc(S(=O)(=O)N2CCOCC2)c1 (stereo not drawn),-60.5
10,COc1cc(Cl)c(C)cc1NC(=O)c1cc(S(=O)(=O)N(C)C)ccc1N1CCCC1,-51.8
11,CCCC(O)(CCN1CCOCC1)c1ccc(Cl)cc1 (stereo not drawn),3.77
12,Cc1ccc(S(=O)(=O)N2CCN(c3ccnc4cc(Cl)ccc34)CC2)cc1C,30.7
13,CC(=O)Oc1ccc(-c2cc3ccccc3oc2=O)cc1,0.436
14,O=C(c1cc(-c2cccnc2)nc2ccccc12)N1CCN(S(=O)(=O)c2cccs2)CC1,-64.3
15,CSc1nnc2n(C)c3c(c(=O)n12)C1(CCCC1)Cc1ccccc1-3,2.33
16,CCN(CC)CCN1CCn2c3c(c4cc(C)ccc42)CCCC31.Cl (stereo not drawn),-76.3
17,O=C(NN1C(=O)c2ccccc2C1=O)c1ccncc1,10.4
18,CCOc1ccc(N2CC(C(=O)Nc3cc(Cl)ccc3-n3cncn3)CC2=O)cc1 (stereo not drawn),-64.2
19,COC(=O)C1=C(C)N(Cc2cccnc2)C(=O)C1,-0.706
20,Cc1ccc(N=C(N)N=C(N)N)cc1,16.9
21,CC(OC(=O)c1cccs1)C(=O)NC1CCCCC1C (stereo not drawn),-66.7
22,CCOc1cc(CNCCN2CCOCC2)ccc1OCc1ccccc1Cl.Cl,-41.8

row,Structure (SMILES),"hERG current change (%, negative = inhibition) at 10uM [%]"
1,Cc1cccc(NC(=S)NCc2ccc3c(c2)cc(C)n3C)c1C,-9.2
2,CCn1c(-c2cc(-c3ccc(OC(C)C)cc3)nc3ccccc23)n[nH]c1=S,2.71
3,Cc1ccc(Nc2nnc(-c3ccc4c(c3)OCO4)o2)c(C)c1,19.8
4,COc1ccc(OC)c(/C=C2\Oc3cc(OCC(=O)N4CC(O)C[C@H]4C(=O)O)ccc3C2=O)c1 (stereo partly drawn),4.97
5,CCOC(=O)N1CCC(NC(=O)CC(NS(=O)(=O)c2ccc(C)cc2)c2ccco2)CC1 (stereo not drawn),-7.75
6,Cc1cc(NC(=O)CCN2CC(C)OC(C)C2)ccc1Br.Cl (stereo not drawn),-7.73
7,COc1cc(Br)c(C2C(C#N)=C(N)Oc3n[nH]c(-c4cccnc4)c32)cc1OC (stereo not drawn),6.8
8,O=C(NCC(c1cccs1)N1CCOCC1)c1cc([N+](=O)[O-])ccc1Cl (stereo not drawn),-20.5
9,CN(C(=O)C(Cl)Cl)C1CC2C=CC1C2 (stereo not drawn),5.29
10,COc1ccc(/C(C)=N/NC(=O)C2C3CCCCC32)c(OC)c1 (stereo not drawn),-0.79
11,COc1ccc(C)c2sc(NNC(=O)COc3ccccc3)nc12,6.35
12,CC[n+]1c(/C=C2\C=C(C)CC(C)C2)sc2ccccc21.[I-] (stereo not drawn),6.92
13,Brc1ccccc1CNCCc1ccc2c(c1)OCO2,0.404
14,COc1ccc(NC(=S)N(CCCN2CCCC2)Cc2ccco2)cc1,-39.4
15,O=C(CNC(=O)c1cccc(Br)c1)N/N=C/c1cccnc1,-14
16,Cc1csc(SCC(=O)Nc2cccc(S(=O)(=O)N3CCOCC3)c2)n1,-6.13
17,Fc1ccc(-c2csc3ncnc(N4CCN(Cc5ccccc5)CC4)c23)cc1,-2.14
18,N#CC1=C(N)N(c2ccccc2Sc2ccccc2)C(=O)C1,3.4
19,Cc1ccc(C)c(N2CCN(S(=O)(=O)c3ccc4c(c3)C(C)(C)C(=O)N4C)CC2)c1,3.88
20,COC(=O)C1=C(C)OC(N)=C(C#N)C1c1cc(C)sc1C (stereo not drawn),-0.682
21,Cl.O=C(NCCCn1ccnc1)c1ccc(F)cc1,-2.81
22,Cn1cc(/C=C(\NC(=O)c2ccccc2Cl)C(=O)NCCCn2ccnc2)c2ccccc21,8.3

row,Structure (SMILES),"hERG current change (%, negative = inhibition) at 10uM [%]"
1,CC(=O)N1CCN(c2ccc(NC(=O)c3cccc(Cl)c3Cl)cc2)CC1,-8.8
2,CCOC(=O)C1(CCOc2ccccc2)CCN(Cc2ccc(C#CCCO)cc2)CC1,-53.3
3,CCOC(=O)/C(=C/c1ccc(F)cc1)NC(C)=O,-7.91
4,COC(=O)c1sccc1NC(=O)c1cc(OC)c(OC)c(OC)c1,3.09
5,CCOC(=O)C1CCN(C(=O)C(C)Sc2ccc(Cl)cc2)CC1 (stereo not drawn),-27.9
6,CC1(C)C(=O)Nc2ccccc2N1C(=O)COC(=O)c1ccc(Cl)c(S(=O)(=O)NCc2ccccc2)c1,-12.8
7,CCOc1ccc(NC(=O)C(CC(=O)O)Cc2ccccc2)cc1 (stereo not drawn),5.94
8,CC(=O)Nc1ccc(S(=O)(=O)NCCc2ccc(F)cc2)cc1,-10.7
9,COc1cc(NC(=O)NS(=O)(=O)c2ccc(C)cc2)cc(OC)c1,-1.04
10,CSc1ccc(C(C(C(=O)c2cccs2)N2CCOCC2)N2CCOCC2)cc1 (stereo not drawn),-3.73
11,COc1ccccc1NC(=S)N1CCC(C(=O)c2ccc(F)cc2)CC1,-22.7
12,Cc1cc(-c2ccc(C)c(S(=O)(=O)NCC3CCN(Cc4ccccc4F)CC3)c2)on1,-52.8
13,O=C(Nc1cccc(C(=O)O)c1)/C(=C\c1ccc2c(c1)OCO2)NC(=O)c1ccccc1Cl,3.5
14,Cc1ccc(C2(c3ccccc3)NC(=O)N(CC(=O)NCc3ccco3)C2=O)cc1C (stereo not drawn),-50.4
15,Cc1nc(NNC(=O)c2ccc([N+](=O)[O-])cc2)cc(-c2ccccc2)n1,-50.8
16,Cc1ccccc1NC(=S)N/N=C1\CC(C)(C)Oc2ccc(O)cc21,42.1
17,O=C(C1CCCN(c2ncnc3c2nc2n3CCCCC2)C1)N1CCCCC1 (stereo not drawn),-18.2
18,CCOC(=O)C1CCN(C(=O)c2ccc(OCC(=O)Nc3cccc(C(F)(F)F)c3)c(OC)c2)CC1,-61.9
19,OC(CNCCNc1ncccc1C(F)(F)F)COc1ccc(F)cc1 (stereo not drawn),-72
20,O=C(CN1CCCC1)NCC(=O)Nc1ccc(F)cc1,8.87
21,C=CCNC(=O)/C(=C\C=C\c1ccccc1)NC(=O)c1ccccc1Cl,-49.7
22,CCOCCCn1c(SCC(=O)Nc2ccccc2OC)nc2ccccc2c1=O,-45

row,Structure (SMILES),"hERG current change (%, negative = inhibition) at 10uM [%]"
1,CCOC(=O)CSc1nnc(-c2cccs2)n1-c1ccccc1,-42.8
2,COC(=O)C1=C[C@@H](C(=O)OC)[C@@H]2C3=C(C(=O)[C@]2(C)NC(=O)c2ccccc2)[C@H](C)n2c(=O)n(-c4ccccc4)c(=O)n2[C@@H]3C1,7.6
3,CN1CCC(OC(=O)c2cc3cc(Cl)cc(Cl)c3oc2=O)CC1,-17.8
4,COC(=O)c1oc2ccc(Br)cc2c1NC(=O)CCCN1C(=O)c2ccccc2C1=O,17.1
5,N#Cc1nc(Cc2cccc3ccccc23)oc1NCCCN1CCOCC1,-26.3
6,Cc1ccc2nc(NCC(=O)O)nc(-c3ccccc3)c2c1,4.48
7,Cc1nc2c(-c3ccccc3)c(C)nn2c(C)c1CC(=O)O,5.02
8,COc1ccc2cc1Oc1ccc(cc1)CC1c3c(cc(OC)c4c3Oc3cc5c(cc3O4)CCNC5C2)CCN1C (stereo not drawn),0.681
9,CN(C)N1C(=O)CC(N2CCCCC2)C1=O (stereo not drawn),6.08
10,COc1cccc(CC(=O)N2CCC(n3nccc3NC(=O)C3CC3)CC2)c1,32
11,CC(Sc1nc2ccccc2c(=O)n1CC1CCCO1)C(=O)NC(C)c1ccccc1 (stereo not drawn),-5.01
12,Cc1ccc2c(cnn2C(=O)CCCC(=O)NCc2ccc(F)cc2)c1,-9.47
13,N#Cc1cccnc1N1CCN(C(=O)c2cccs2)CC1,-1.7
14,Cc1ccc(C)c(N2CCN(C(=O)CCCOc3cc(=O)n(C)c4ccccc34)CC2)c1,-40.8
15,CCN(CC)S(=O)(=O)c1ccc(-c2nnc(SCC(=O)Nc3nnc(C)s3)n2CC)cc1,12.2
16,Cl.Nc1ccc2c(c1)oc1ccccc12,4.15
17,CCOc1cc(N2CCOCC2)c(OCC)cc1NC(=O)CN1C(=O)NC2(CCc3ccccc32)C1=O (stereo not drawn),-44.5
18,CCCN(C(=O)CSc1nnc(-c2ccoc2C)n1N)C1CCS(=O)(=O)C1 (stereo not drawn),5.3
19,O=C(CN1CCN(S(=O)(=O)c2ccc(F)cc2)CC1)Nc1ccc2c(c1)OCCO2,-10.9
20,O=C(c1ccccc1O)N1CCOCC1,3.51
21,CCn1c(SCCOc2ccc(Cl)cc2)nnc1-c1cccs1,-53.8
